High-throughput results from PubChem BioAssay.
KB-V1 MDR tox – qHTS assay for MDR1-selective chemotherapeutics: Primary screen using the drug-selected MDR subline cells KB-V1; KB-V1 MDR cells viability, CellTiter-Glo, 72 h; AID 1347076, 2019; Potency, µM (doses to about 46.1 µM), most hits filed as cytotoxic; 400,000 compounds, 3.4% hits; also: potency is read from the fitted curve at half-maximal effect; % is scaled to controls: 0 for no effect and ±100 for the full control effect; nearly all actives have a fitted effect of over 60% in size
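qHTS viability screen in drug-selected KB-V1 MDR cells: 72 h compound treatment at 37 degrees C, ATP luminescence end point.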
IL-1B inflam inh – qHTS for Inhibitors of Inflammasome Signaling: IL-1-beta AlphaLISA Primary Screen | AID 743279, 2014 | THP-1 LPS/ATP IL-1B secretion, AlphaLISA, 16 h; hits give low values | 360,000 compounds, 4.7% hits | activity change, % at 57.5 µM; in the data active = activity change below about -50%; inconclusive = mostly about -30% to -49%; also: % is scaled to controls: 0 for no effect and ±100 for the full control effect
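Secreted IL-1B measured by AlphaLISA bead assay after 16 h compound exposure of THP-1 cells; compounds (final up to 57.5 uM) added 1 h before LPS (250 ng/mL) and ATP (1.25 mM) stimulation; lower signal means less secretion.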
MCF10A rereplic – A quantitative high throughput screen for small molecules that induce DNA re-replication in MCF 10a normal breast cells; MCF 10A DNA re-replication, Hoechst nuclear intensity, 48 h; Potency, µM (titrated, usually from 46.1 µM), inactives show top-dose activity, positive = re-replication, hits mostly activators; 350,000 compounds, 2.9% hits; also: potency is read from the fitted curve at half-maximal effect; % of control where 0% means no effect; nearly all actives have a fitted effect of over 50% in size
SW480 rereplic – A quantitative high throughput screen for small molecules that induce DNA re-replication in SW480 colon adenocarcinoma cells. SW480 DNA re-replication, Hoechst DNA content imaging, 48 h. Potency, µM (doses to about 46.1 µM), without a hit: at the highest dose re-replication activation, usual class: activators. 340,000 compounds, 1.8% hits; also: potency is read from the fitted curve at half-maximal effect; % of control where 0% means no effect; nearly all actives have a fitted effect of over 55% in size
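First, 250 cells per well were seeded. Next, compound or vehicle (23 nL) was pinned in, plates sat 48 hr at 37 C. Finally Hoechst was added for 40 min before fluorescence scanning.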
KB-3-1 tox – qHTS assay for MDR1-selective chemotherapeutics: Primary screen using the parental adenocarcinoma cell KB-3-1. Potency, µM (top dose mostly 46.1 µM), actives largely listed as cytotoxic. 400,000 compounds, 1.4% hits. KB-3-1 viability, CellTiter-Glo ATP luminescence, 72 h; also: potency is read from the fitted curve at half-maximal effect; % is scaled to controls: 0 for no effect and ±100 for the full control effect; nearly all actives have a fitted effect of over 60% in size
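Using CellTiter-Glo luminescence, growth of non-resistant KB-3-1 adenocarcinoma cells is assessed 72 h after pin-tool compound addition at 37 °C. Normalized responses across the concentration series yield fitted curves.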
* marks the source's active call; other numbers are inactive results; i = inactive; ? = inconclusive; / = no result shown; ! = repeats disagree; [ ] = dose if it differs, or a comment. Rows were chosen to be rich in hits. Some 9.9% of all compounds tested hit in one or more screens of this group. Unless noted, calls follow the shape of the dose curve; as a rule, active = well fitted curve in the direction sought with a large enough effect; inconclusive = small, poorly fitted or top-dose-only effect, or another doubt; inactive = no such curve, though single readings can be large; an effect the other way counts as inactive or inconclusive.

SMILES	KB-V1 MDR tox	IL-1B inflam inh	MCF10A rereplic	SW480 rereplic	KB-3-1 tox
O=C(NCCN1C(=O)S/C(=C\c2cccc(Cl)c2Cl)C1=O)C1=COCCO1	15µM*	i	2.6µM*	?	21µM*
COC(=O)C1=C(N)Oc2cc(C)n(CC3CCCO3)c(=O)c2C1c1ccccc1OC (stereo not given)	i	-4	0%	0%	i
CN1CCN(c2ccc(Nc3c4ccccc4nc4ccccc34)cc2)CC1	23µM*	/	/	/	15µM*
S=C(NCCSCc1c(Cl)cccc1Cl)Nc1ccccc1	21µM*	-29	?	2%	?
CCC(=O)c1ccc(OCCn2cncn2)cc1	i	12	-13%	-5%	i
N#CC1(NC(=O)COC(=O)c2ccccc2SCC(=O)N2CCCC2)CCCCC1	i	-15	0%	3%	i
O=C(Cn1ccc(NC(=O)OCc2ccccc2)nc1=O)NCc1ccc2c(c1)OCO2	i	-7	2%	-16%	i
O=C(Nc1ccc(Oc2cccc(C(F)(F)F)c2)nc1)c1cccs1	i	-78*	?	28%	i
Cc1ccc(N2CC(C(=O)Nc3cccc(S(=O)(=O)N4CCOCC4)c3)CC2=O)cc1 (stereo not given)	i	-2	/	/	i
O=c1c2c(-c3ccccc3)csc2nc2c3ccccc3c(NCCN3CCOCC3)nn12	21µM*	-101*	9.2µM*	?	i
COc1cc(C(=O)NN=Cc2ccc(N(C)C)cc2)cc(OC)c1OC	3.7µM*	0	/	/	1.5µM*
CSCC[C@H](NC(=O)OC(C)(C)C)c1nnc(SCc2ccc(F)cc2)o1	21µM*	-12	?	2%	i
O=C1NC(=S)N/C1=C\c1ccc(N2CCOCC2)cc1	i	-8	?	18µM*	i
CCOP(=O)(OCC)C(NC(=O)Nc1ccc(Cl)c(Cl)c1)c1ccccc1 (stereo not given)	?	-3	15%	-3%	i
O=C(c1cccs1)N(Cc1cccc(F)c1)C1CCS(=O)(=O)C1 (stereo not given)	i	10	7%	-39%	i
Oc1ccc(Cl)cc1/C=C/c1ccc2cccc(O)c2n1	i	6	?	21µM*	?
Cc1ccc(N(CC(=O)N2CCCCCC2)S(C)(=O)=O)c(C)c1	i	-9	/	/	i
CC(=O)OC[C@H]1O[C@@H](Oc2cc3ccc(=O)oc3cc2OC(C)=O)[C@H](OC(C)=O)[C@@H](OC(C)=O)[C@@H]1OC(C)=O	i	12	-65%	21µM*	i
CC(C)(C)CC(C)(C)c1ccc(O)c(Cc2ccc(Cl)cc2Cl)c1	?	-72*	30µM*!	3%	?
CCCNc1nc(N)nc(-c2cc(Cl)ccc2OC)n1	i	10	6%	-8%	i
O=C(NCc1ccco1)c1ccc(COc2cccc3ccccc23)cc1	21µM*	-60*	-6%	?	i
O=C(CN1CCCCC1)Nc1cc(Cl)ccc1Cl	i	-16	12%	-2%	i
Cc1ccc2nc(Cl)c(/C=N/Nc3nc(C)cc(C)n3)c(=O)n2c1	?	-97*	?	?	i
CC(C)CCn1nnnc1C(c1ccc(N(C)C)cc1)N1CCN(C(=O)c2ccco2)CC1 (stereo not given)	i	-65*	?	2%	i
C[n+]1c2n(c3ccccc31)N=C(c1ccccc1)CS2	i	?	?	?	2.9µM*
SMILES	KB-V1 MDR tox	IL-1B inflam inh	MCF10A rereplic	SW480 rereplic	KB-3-1 tox
O=C(NCc1ccc(F)cc1)C1CCCN(S(=O)(=O)c2ccc(Br)s2)C1 (stereo not given)	?	-53*	?	0%	i
Cc1ccc(Nc2nc(Cl)nc(NC(C)(C)C)n2)cc1	i	-15	-1%	0%	i
CC(O)CNCc1ccccc1C(F)(F)F (stereo not given)	?	-2	?	28%	i
CCOC(=O)C1CCN(C(=O)Cn2cccc2C(=O)c2ccccc2)CC1	21µM*	-13	16%	-4%	i
CN(Cc1ccccc1)c1nc2c(c(=O)[nH]c(=O)n2C)n1CCCSc1ncccn1	2.6µM*	34	18%	1%	?
CCCN(CCC)S(=O)(=O)c1ccc(C(=O)N2CCn3c4c(c5cc(C)ccc53)CCCC42)cc1 (stereo not given)	i	/	/	/	i
O=C(COC(=O)c1c2c(nc3ccccc13)/C(=C/c1ccco1)CC2)NC1CCCC1	16µM*	-61*	7.3µM*	13µM*	i
O=C(c1ccccc1)c1ccccc1C(=O)c1ccccc1	i	-1	18%	?	i
Cc1cc(C)cc(-n2c3ccc(NC(=O)Cc4cccc5ccccc45)cc3c(=O)n2C)c1	?	0	/	/	5.2µM*
COCCCn1c(C(=O)NC2CCCCC2C)cc2c(=O)n3cccc(C)c3nc21 (stereo not given)	i	25	?	-8%	i
CCCCc1nnc(NC(=O)C(C)Sc2nc(O)c(Cc3ccccc3)c(=O)[nH]2)s1 (stereo not given)	i	40	-3%	2%	i
CC(/C=N/NC(=O)c1ccncc1)=C\c1ccc(C(C)C)cc1	10µM*	-2	?	1%	i
CCOC(=O)c1cccc(NC(=O)c2c(N)n(C)c(=O)[nH]c2=O)c1	i	0	?	-16%	i
O=c1nc(/C=C/c2cccn2-c2ccc([N+](=O)[O-])cc2)cc(C(F)(F)F)[nH]1	i	-1	-8%	-6%	i
O=C(COC(=O)c1ccc(Br)o1)Nc1ccc(N2CCOCC2)cc1	i	-23	9%	-7%	i
CCCCN(C(C)=O)c1c(CC)nc2ccc(C(=O)NCCCN(C)C)cn12	i	-5	/	/	i
N=c1n(Cc2ccc(Cl)cc2)c2ccccc2n1CC(O)COc1ccccc1 (stereo not given)	?	-97*	?	?	?
O=C(CCC(=O)N1CCc2ccccc2C1)N1CCN(S(=O)(=O)c2ccccc2)CC1	13µM*	17	-3%	0%	i
N#Cc1c(-c2ccccc2)nc(SCc2ccc(Cl)cc2)[nH]c1=O	i	-54*	?	-12%	i
NC(=O)C1(N2CCCCC2)CCN(CCCC(=O)c2ccc(F)cc2)CC1	/	/	-3%	0%	/
COc1ccc(Cl)cc1-c1noc([C@@H]2O[C@H](CO)[C@@H](O)[C@H]2O)n1	i	35	/	/	i
